Source: PubChem (National Center for Advancing Translational Sciences (NCATS))
VDR inh – vitamin D3 receptor (human) inhibition; P11473; Potency, µM, inactives show max response, negative = inhibition, hits mostly inhibitors; VDR-SRC2-3 peptide fluorescence polarization, 2 h; 400,000 tested, 0.93% active
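Fluorescence polarization assay measuring small-molecule disruption of VDR binding to the coregulator peptide SRC2-3. Compounds were pin-transferred (23 nl) into the reagent mix and incubated 2 h at room temperature before reading.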
GCN5L2 inh – inhibitors of human GCN5L2 histone acetyltransferase; GCN5L2 HAT assay, ThioGlo1 CoA-SH fluorescence; Q92830; Potency, µM (doses to about 58.9 µM), for the others: top-dose activity change, negative = inhibition, most hits filed as inhibitors; 390,000 tested, 0.21% active
Target sequence (Q92830 whole entry, looked up): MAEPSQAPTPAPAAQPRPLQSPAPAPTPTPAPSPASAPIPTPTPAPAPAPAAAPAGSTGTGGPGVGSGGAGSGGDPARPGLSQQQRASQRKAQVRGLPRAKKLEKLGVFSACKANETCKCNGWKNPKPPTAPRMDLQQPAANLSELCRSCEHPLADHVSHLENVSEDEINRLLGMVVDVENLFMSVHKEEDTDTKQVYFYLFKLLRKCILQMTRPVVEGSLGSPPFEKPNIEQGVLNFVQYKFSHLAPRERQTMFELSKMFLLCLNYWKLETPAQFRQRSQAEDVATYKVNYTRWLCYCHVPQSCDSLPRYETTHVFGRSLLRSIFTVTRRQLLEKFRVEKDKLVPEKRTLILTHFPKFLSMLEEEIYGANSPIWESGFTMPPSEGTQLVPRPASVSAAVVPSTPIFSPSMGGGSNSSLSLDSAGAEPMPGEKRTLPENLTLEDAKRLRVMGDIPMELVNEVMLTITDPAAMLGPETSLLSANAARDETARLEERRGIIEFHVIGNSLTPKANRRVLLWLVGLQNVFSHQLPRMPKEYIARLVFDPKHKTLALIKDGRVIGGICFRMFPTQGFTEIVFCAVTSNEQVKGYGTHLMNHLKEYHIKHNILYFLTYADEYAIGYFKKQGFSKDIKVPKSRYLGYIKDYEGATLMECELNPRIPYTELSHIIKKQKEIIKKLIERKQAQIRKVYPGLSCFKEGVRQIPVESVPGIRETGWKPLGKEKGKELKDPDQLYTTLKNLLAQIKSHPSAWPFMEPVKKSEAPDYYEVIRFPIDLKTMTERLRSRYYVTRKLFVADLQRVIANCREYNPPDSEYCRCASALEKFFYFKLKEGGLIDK
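Enzyme at 20nM final was mixed with library compounds for 15 min at room temperature. Peptide H3(1-25) at 75uM, acetyl-CoA at 70uM and ThioGlo1 at 50uM were then added. Plates were read immediately and after 20 min (Ex340nm/Em540nm).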
PLK1 PBD block – inhibitors of human PLK1 polo-box domain binding; P53350; Plk1 PBD binding of FITC phosphopeptide, fluorescence polarization; Potency, µM, without a hit: max response, negative = inhibition, most hits filed as inhibitors; 360,000 tested, 2.8% active; further: series mostly up to about 57 µM; nearly all actives have a fitted effect of over 65% in size
ALOX12 inh – ALOX12 (human) lipoxygenase inhibition. purified 12hLO, xylenol orange hydroperoxide absorbance. AID 1671190. 580,000 tested, 1.1% active. Potency, µM (highest dose often 108 µM), for inactives: at the top dose activity change, negative = inhibition, usual class: inhibitors
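Hydroperoxide product was detected by ferrous iron/xylenol orange as the 573 to 405 nm absorbance ratio. Arachidonic acid at 40 uM (final) was turned over for 30 min at room temperature by 150 nM human 12hLO, pH 7.0 Hepes buffer, after 15 min compound preincubation.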
Starred values were filed as active, the others as inactive; ? = inconclusive; nt = no result shown; [ ] = dose if it differs, or a comment. Shown are actives, neighbours in structure and some others; about 3% of the full set was active somewhere. The call rests on the fitted dose curve; in most records, active means well fitted curve in the direction sought with a large enough effect; inconclusive means small, poorly fitted or top-dose-only effect, or another doubt; inactive means no such curve, though single readings can be large; an effect the other way counts as inactive or inconclusive. On the % scale 0 is the no-effect control and ±100 the full control effect; potency means the concentration at half of the fitted maximal effect.

SMILES	VDR inh	GCN5L2 inh	PLK1 PBD block	ALOX12 inh
COC(=O)c1ccc(NC(=O)CCc2c(C)[nH]n(-c3ccc(F)cc3)c2=O)cc1	nt	nt	nt	17%
Nc1cccc(S(=O)(=O)c2cccc(N)c2)c1	9%	-7%	-7%	-18%
CCc1cc(-c2n[nH]c(C)c2-c2ccccc2Cl)c(O)cc1OC	19%	-1%	-8%	40µM*
COc1ccc(N2C(=O)C3CC(C)=C(C)CC3C2=O)c(OC)c1 (stereo not drawn)	-2%	-5%	0%	0%
Nc1c(S(=O)(=O)O)cc(Nc2ccc(Cl)cc2)c2c1C(=O)c1ccccc1C2=O	32µM*	28µM*	nt	?
Cc1cc(NC(=O)CSc2nc3ccccc3c(=O)n2Cc2ccc(F)cc2)no1	3%	-2%	-15%	0%
CC1=NN2C(=N)/C(=C\c3cc(C)n(Cc4ccccc4)c3C)C(=O)N=C2S1	3%	-6%	-11%	190%
CN(C)S(=O)(=O)c1cccc(NC(=O)c2cncc(Br)c2)c1	-15%	-5%	-4%	-19%
COc1ccc(-c2cc(C#N)nc(Cl)n2)cc1	-29%	-12%	-10%	4.5µM*
CC[C@H]1OC(=O)[C@H](C)C(=O)[C@H](C)[C@@H](O[C@H]2O[C@H](C)C[C@H](N(C)C)[C@@H]2O)[C@](C)(OC)C[C@@H](C)C(=O)[C@H](C)[C@H]2N(CCCCn3cnc(-c4cccnc4)c3)C(=O)O[C@]12C	nt	nt	nt	4.9µM*
O=[N+]([O-])c1cccc(C(=S)N2CCN(c3ccccc3)CC2)c1	?	-3%	12µM*	-25%
O=C1C=CC2(O[C@H](c3ccccc3)[C@@H](c3ccccc3)O2)[C@H](Sc2ccccc2O)C1	10µM*	nt	2.4µM*	?
CCC(C)N(CCNC(=O)Cn1nc(Cc2cccnc2)c2ccccc2c1=O)Cc1ccco1 (stereo not drawn)	nt	nt	nt	9%
S=c1[nH]nc(-c2ccco2)n1/N=C/C=C/c1ccco1	-15%	-10%	-26%	?
CCOc1cc(/C=C2\SC(=O)N(CC(=O)Nc3ccccc3F)C2=O)cc([N+](=O)[O-])c1O	?	3%	24µM*	?
CCn1cnnc1-c1nn(C)c2c1CN(C(=O)CCCC1C(=O)Nc3ccccc31)CC2 (stereo not drawn)	nt	nt	nt	11%
COc1ccc(-c2nnc3n2N=C(C)CS3)cc1	1%	3%	-3%	-15%
CCCC(OC(=O)CC1Sc2ccccc2NC1=O)C(=O)NCc1ccco1 (stereo not drawn)	0%	-27%	-17%	32µM*
CC(C)C(C)(C#N)NC(=O)CN(C)CC1CCCCC1 (stereo not drawn)	nt	nt	nt	-8%
CCCCN(Cc1ccccc1)c1ccc(NS(=O)(=O)c2ccc(C(C)(C)C)cc2)cc1C(=O)O	nt	nt	nt	14µM*
CCN1/C(=C\c2ccc3cc(C)ccc3[n+]2CC)Sc2cc(C)c(C)cc21	-1%	-17%	0%	25µM*
CN(C)[C@@H]1C(=O)C(C(=O)NCN2CCCC2)=C(O)[C@@]2(O)C(=O)C3=C(O)c4c(O)cccc4[C@@](C)(O)C3CC12 (stereo partly drawn)	nt	6.3µM*	nt	nt
CCc1nnc(NC(=O)C(CC)CC)s1	0%	2%	-19%	1%
Cc1cnnn1-c1ccc(C(=O)CCl)cc1	-23%	-7%	3.8µM*	?
Cc1ccc([N+](=O)[O-])cc1S(=O)(=O)N1CCNCC1	-26%	-6%	15µM*	2%
SMILES	VDR inh	GCN5L2 inh	PLK1 PBD block	ALOX12 inh
Cc1noc(C)c1C(=O)OCC(=O)Nc1c(F)cccc1F	50µM*	-1%	8.4µM*	-5%
CC(Sc1ccc(Br)cc1)C(=O)O (stereo not drawn)	nt	nt	nt	-5%
CC(C(=O)c1c[nH]c2ccccc12)N1CCC(C(=O)N2CCCCCC2)CC1 (stereo not drawn)	nt	nt	nt	1%
Cc1ccc(C(=O)N2CCC3(CC2)NC(=O)N(c2ccc(F)cc2)N3)s1	nt	nt	nt	2µM*
O=C1C(=O)c2c(ccc3ccccc23)-c2ccccc21	?	nt	-21%	-9%
COc1cc(/C=N/O)ccc1Oc1ccc([N+](=O)[O-])cc1[N+](=O)[O-]	-10%	?	-28%	-1%
CCc1ccc(OCc2n[nH]c(=S)n2C(C)CCCC(C)C)cc1 (stereo not drawn)	-11%	-15%	1%	35µM*
C/C=C/C(=O)N1CC2(CC(c3cccc(NC(=O)CCCCC)c3)=NO2)C[C@H]1C(N)=O (stereo partly drawn)	nt	22%	nt	nt
CCCC1O[C@@H]2CC3C4CCC5=CC(=O)C=C[C@]5(C)C4C(OC(C)=O)C[C@]3(C)[C@]2(C(=O)COC(C)=O)O1 (stereo partly drawn)	?	1%	19µM*	0%
COc1ccc(C(C(=O)NC(C)(C)C)n2c(=O)c(-c3ccco3)nc3ccccc32)cc1 (stereo not drawn)	nt	nt	-22%	25µM*
